# From PubChem BioAssay (Tox21)
# Inconclusive results are not listed. Calls of active or inactive are those of the source. The call rests on the fitted dose curve; in most records, active means well fitted cell-killing curve with a large enough effect in the repeat runs (not every such curve was filed as active); inconclusive means weak or mixed curves, or effect the other way; inactive means no such curve, though single readings can be large or run the other way.
# Experiment: qHTS assay to identify small molecule antagonists of the farnesoid-X-receptor (FXR) signaling pathway - cell viability counter screen (AID 743221); further: nearly all actives have a fitted effect of over 50% in size
# Settings: FXR-bla HEK293T viability, CellTiter-Glo luminescence, 16 h; series mostly up to 62.6 µM; activity change, negative = cytotoxicity: at the top concentration
# Text: National Center for Advancing Translational Sciences [NCATS]
# NIH Chemical Genomics Center [NCGC]
# U.S. Environmental Protection Agency [EPA]
# National Institutes of Environmental Health Sciences [NIEHS]
# National Toxicology Program [NTP]
# U.S. Food and Drug Administration [FDA]
# The farnesoid-X-receptor (FXR), a nuclear hormone receptor, is highly expressed in liver, intestine, kidney and adrenal cortex. Natural ligands of FXR are the bile acids (Cholic acid, Chenodeoxy cholic acid etc). FXR is an important regulator of diverse metabolic pathways, including the bile acid homeostasis, lipid and glucose metabolisms. FXR regulates the expression of target genes by binding either as a monomer or as a heterodimer with the retinoid X receptor (RXR). Numerous studies have reported that FXR exerts protective function during cholestasis, diabetes, liver regeneration, and cancer. To identify compounds that inhibit FXR signaling, GeneBLAzer FXR-UAS-bla HEK 293T cell line (Invitrogen, Carlsbad, CA) containing a beta-lactamase reporter gene under the control of a UAS response element was used to screen the Tox21 10K compound library. The cytotoxicity of the Tox21 compound library against the FXR-bla cell line was tested in parallel by measuring the cell viability using CellTiter-Glo assay in the same wells.
# Tox21 Assay Protocol Summary:
# FXR-bla cells were dispensed at 5000 cells/5uL/well in 1536-well black wall/clear bottom plates using a Multidrop Combi (Thermo Fisher Scientific, Waltham, MA) dispenser. After the assay plates were incubated at 37 C and 5% CO2 for 5 h, 23 nL of compounds dissolved in DMSO, positive controls or DMSO only was transferred to the assay plate by a Pintool station (Kalypsys, San Diego, CA), followed by addition of 1 uL Chenodeoxycholic acid (50 uM, final concentration in the wells). The assay plates were incubated at 37C for 16 h. After 1 uL of LiveBLAzerTM B/G FRET substrate was added using a Bioraptr Flying Reagent Dispenser (FRD) workstation (Beckman Coulter, Indianapolis, IN), the plates were incubated at room temperature for 2 h, and fluorescence intensity was measured by an Envision plate reader (PerkinElmer, Shelton, CT). For cell viability readout that measures cytotoxicity, 4uL/well of CellTiter-Glo reagent was added into the assay plates using a Bioraptr FRD. After 30 min incubation at room temperature, the luminescence intensity in the plates was measured using a ViewLux plate reader (PerkinElmer).
# On the % scale 0 is the no-effect control and ±100 the full control effect.
row,SMILES,"activity change, negative = cytotoxicity"
1,C=CC(=O)CCCCC,-4.41% [at 81.1 µM] (inactive)
2,CC1(C)O[C@H]2CC(=O)OC[C@]23[C@H]2CC[C@@]4(C)[C@H](c5ccoc5)OC(=O)[C@H]5O[C@]54[C@]2(C)C(=O)C[C@@H]13,0.933% (inactive)
3,CCCCCCCCCCCCCCCCCC#N,-0.264% [at 81.1 µM] (inactive)
4,CC1=C(O)C(=O)C(C)O1 (stereo not given),1.91% [at 81.1 µM] (inactive)
5,CN(C)CC/C=C1/c2ccccc2COc2ccc(CC(=O)O)cc21,9.27% (inactive)
6,O/N=C/C=N/O,-0.474% (inactive)
7,Cc1c(Cl)cccc1Cl,-1.54% (inactive)
8,O=Cc1ccccc1Cl,-1.02% (inactive)
9,CCCC(=O)OC/C=C(\C)CCC=C(C)C,-1.59% (inactive)
10,N[C@@H](CSCCCO)C(=O)O,0.58% [at 29.1 µM] (inactive)
11,CC(C)=CCC/C(C)=C/COC=O,-2.7% (inactive)
12,COc1cc(/C=C/C(N)=O)cc(OC)c1OC,11% (inactive)
13,NCCOCCN,4.61% (inactive)
14,O=C1NC(c2ccccc2)(c2ccccc2)C(=O)N1COP(=O)(O)O,4.1% (inactive)
15,N#CCC(=O)NN,5.73% (inactive)
16,CC/C=C\CCOC(=O)c1ccccc1O,4.03% (inactive)
17,CC(C)CO,8.46% [at 81.1 µM] (inactive)
18,OC[C@H]1O[C@@H](O[C@@H]2[C@@H](CO)O[C@](O)(CO)[C@H]2O)[C@H](O)[C@@H](O)[C@H]1O,-3.77% (inactive)
19,O=C(O)c1cc2ccccc2nc1C(=O)O,-3.83% (inactive)
20,CCCCC1CCC(O)CC1 (stereo not given),4.86% (inactive)

row,SMILES,"activity change, negative = cytotoxicity"
1,Cn1c(=O)c2[nH]c(Br)nc2n(C)c1=O,6.12% (inactive)
2,O=C(CCCCC(=O)Nc1c(I)cc(I)c(C(=O)O)c1I)Nc1c(I)cc(I)c(C(=O)O)c1I,0.498% (inactive)
3,CC(Oc1cc(Cl)ccc1Cl)C(=O)O (stereo not given),19.3% (inactive)
4,CCn1cc(C(=O)O)c(=O)c2cnc(N3CCCC3)nc21,-0.638% [at 13.2 µM] (inactive)
5,CCCCCC(C)O (stereo not given),-6.44% (inactive)
6,C=CCN1C[C@H](C(=O)N(CCCN(C)C)C(=O)NCC)C[C@@H]2c3cccc4[nH]cc(c34)C[C@H]21,-16% (inactive)
7,CCN1CCCC1CN (stereo not given),-2.97% (inactive)
8,CCC(C)OC(C)CC (stereo not given),3.73% [at 81.1 µM] (inactive)
9,CCCC(CC)c1ccccc1 (stereo not given),-5.98% (inactive)
10,CCC(C)C(C)=O (stereo not given),-6.71% (inactive)
11,Cc1ccnc(N)c1,-0.668% (inactive)
12,CC(=O)OC(C)=O,4.41% [at 81.1 µM] (inactive)
13,C=C(C)[C@@H]1CC=C(C)C(=O)C1,-21.8% (inactive)
14,CN1CCOC(c2ccccc2)c2ccccc2C1 (stereo not given),-2.19% (inactive)
15,CCCCOCC(C)O (stereo not given),6.62% [at 81.1 µM] (inactive)
16,Cc1cc(-c2ccccc2)nnc1NCCN1CCOCC1,-1.03% (inactive)
17,CC(C)Nc1ccccc1,1.73% (inactive)
18,OCC1(CO)COCOC1,-18.1% (inactive)
19,CCC(=O)c1c(O)cc(O)cc1O,-0.289% (inactive)
20,CCCSSCCC,0.461% (inactive)
